LMP1 NFkB inh = inhibitors of Epstein-Barr LMP1-induced NF-kappaB reporter; 350,000 compounds, 0.69% hits; LMP1-induced NF-kappaB luciferase reporter cells, luminescence; inhibition, % at 12.5 µM; in the data active = inhibition above about 41%; inconclusive = no clear call, values can overlap the other calls;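 also: 0% = neutral control wells and 100% = reference inhibitor control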
TROY signal inh = blocks TROY-dependent signaling in reporter cells; Q293 LMP1-TROYcd NF-kB luciferase reporter, 4 h; inhibition, % at 10 µM; 360,000 compounds, 0.98% hits;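 active = compounds whose plate-normalised and pattern-corrected inhibition of the luciferase reporter signal at the single screening dose is 50% or more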
EWS-Fli inh = inhibitors of EWS/Fli oncoprotein transcriptional activity. A673 NR0B1-luciferase reporter, viability-normalised. inhibition, % at 12.6 µM. 350,000 compounds, 0.67% hits. AID 651661;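 active = mean inhibition of at least 50% after viability correction, with every replicate also passing that limit; inconclusive = mean reaches 50% but only one of two replicates passes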;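 also: firefly luciferase signal divided by Alamar Blue viability fluorescence both relative to DMSO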
PAX8 reporter = inhibitors of PAX8 transcriptional activity in RMG-I cells; RMG-I TPO-luciferase reporter, SteadyGlo, 24 h; 360,000 compounds, 1.2% hits; inhibition, % at 12.6 µM;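 active = mean replicate inhibition at least 60% with every replicate also reaching 60%; inconclusive = only one of the two criteria is met; inactive = mean below 60% and not all replicates reaching 60%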;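 also: luciferase light reporting Pax8 driven TPO promoter activity; plate controls were median of neutral control wells for no effect and mitoxantrone controls for full effect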
TWEAK Fn14 block = blocks TWEAK-Fn14 interaction in a reporter cell assay | TWEAK-stimulated Fn14 reporter cells, luciferase luminescence, 8 h | inhibition, % at 10 µM | 360,000 compounds, 2% hits | AID 1159606; in the data active = inhibition above about 50%
LGR2 antag = blocks bursicon-induced cAMP signaling via Drosophila LGR2; HEK293 LGR2, CRE-luciferase, bursicon-stimulated, 4 h; inhibition, % at 9.99 µM; 380,000 compounds, 0.35% hits;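 active = drop in luminescence signal, shown as inhibition above about 50% in the replicate tests, limit read from the data, passing the limit was not always enough; inconclusive = probably only some replicates passing the limit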;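 also: agonist challenge used bursicon conditioned medium at about half maximal strength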
An asterisk follows results filed as active; ? = inconclusive; / = no result given; ! = not active in a repeat. A selection: hits, their analogues and other compounds. The true share with any hit is near 3.2%.

SMILES	LMP1 NFkB inh	TROY signal inh	EWS-Fli inh	PAX8 reporter	TWEAK Fn14 block	LGR2 antag
C[C@@H]1CN([C@@H](C)CO)C(=O)c2cc(C#CC3CC3)cnc2O[C@@H]1CN(C)C(=O)Nc1ccc(F)cc1	/	/	-6.1	/	/	-1.8
O=C(Nc1ccccc1)N1CC(=O)N2[C@H](C1)[C@@H](c1ccc(C#CC3CCCC3)cc1)[C@@H]2CO	/	/	-1.8	/	/	-5.5
C=CCC[C@H](Cc1ccc(F)cc1)C(=O)OC[C@@H](Cc1c[nH]c2ccccc12)NC(=O)[C@@H](CC=C)CC(=O)N(CCO)Cc1ccccc1	6.8	12.5	8.0	83.6*	49.5	28.3
COc1ccc(CN(C)C[C@@H]2OCCCC[C@@H](C)Oc3ccc(NC(=O)c4ccncc4)cc3C(=O)N([C@@H](C)CO)C[C@@H]2C)cc1	/	/	-8.4	/	/	12.2
C[C@@H](NC(=O)C[C@@H]1CC[C@H](NC(=O)Cc2ccccn2)[C@@H](CO)O1)c1ccccc1	/	/	-5.8	17.7	/	8.5
C[C@@H]1CCCCO[C@H](CN(C)C)[C@H](C)CN([C@H](C)CO)C(=O)c2cc(NC(=O)Nc3cccc4ccccc34)ccc2O1	/	/	-5.9	84.0*	/	-3.9
O=C(c1ccc(S(=O)(=O)Cc2cc(F)ccc2F)c([N+](=O)[O-])c1)N1CCCCC1	-1.4	12.0	/	52.7	62.0*	14.2
CCN1C=CC(=C2C(=O)c3ccccc3C2=O)C=C1	90.2*	67.8*	/	/	101.3*	/
COc1ccc(NC(=O)C2Cc3c(-c4cccc(C(N)=O)c4)ccnc3O2)cn1 (stereo not drawn)	/	4.2	1.0	15.3	6.9	-2.4
CC(C)(C)c1nn(-c2ccccc2)c2[nH]c(=O)c(CNCc3ccco3)cc12	1.1	23.9	/	/	6.7	-17.8
Cn1nc([N+](=O)[O-])nc1Sc1ccc(Cl)cc1	-6.2	14.7	/	-27.4	-3.1	-21.0
CCCC#Cc1cnc2c(c1)C(=O)N([C@H](C)CO)C[C@H](C)[C@@H](CN(C)C(=O)Cc1ccccc1)O2	/	/	3.9	/	/	-16.2
COc1ccc(C(=O)N2CCN(C(=O)c3cc(OC)c(OC)c(OC)c3)CC2)cc1	-1.2	-3.5	/	/	-14.5	/
CCC(=O)Nc1ccc2c(c1)OC[C@H](C)N(CC1CCOCC1)C[C@H](C)[C@@H](OC)CN(C)C2=O	/	/	/	-26.3	/	5.3
Cc1ccc2c(c1)N(CC(=O)N1CCCC1)C(=O)c1cccnc1O2	61.1*	-13.2	-4.1	-5.2	6.6	2.7
CCC(=O)NC(c1ccc(C)cc1)c1cc(Cl)c2cccnc2c1O (stereo not drawn)	43.0*	-17.9	/	/	29.1	/
COC(=O)C1=C(C)N(Cc2cccc(C(F)(F)F)c2)C(=NCc2cc(OC)c(OC)c(OC)c2)NC1c1cccc(C(F)(F)F)c1 (stereo not drawn)	/	/	44.7	85.3*	/	-4.0
O=C(CN(Cc1ccc(Br)cc1)S(=O)(=O)c1ccccc1)NCc1cccnc1	6.4	0.3	-6.1	-4.1	13.2	10.7
Oc1cccc2c(NC(=S)Nc3ccc(OC(F)F)cc3)cccc12	-13.0	47.6	-12.8	-34.9	90.8*	14.0
OC[C@H]1O[C@@H](c2nc3ccc(-c4nc(-c5ccc(Br)cc5)no4)cc3[nH]2)C[C@@H]1O	/	45.7	-110.0	-257.0	63.0*	-38.0
CNc1ccccc1C(C)(C)c1cc(-c2ccc(F)cc2)no1	20.4	31.4	/	32.3	54.4*	10.6
S=C1Nc2ccccc2CS1	4.5	-8.3	1.4	30.6	11.7	-4.7
Cc1cc(C)cc(C(=O)NCCC(=O)NCc2cc(=O)n(C)c(=O)n2C)c1	55.3*	-18.9	-9.8	6.6	-10.9	9.2
C[C@@H]1CN([C@@H](C)CO)C(=O)c2cc(NS(=O)(=O)c3ccc(F)cc3)ccc2O[C@@H](C)CCCCO[C@H]1CN(C)Cc1ccc(C(F)(F)F)cc1	/	/	26.9	97.0*	/	-11.1
C[C@@H]1CN([C@H](C)CO)C(=O)c2cc(NC(=O)Cc3ccccc3)ccc2O[C@@H](C)CCCCO[C@@H]1CN(C)Cc1ccc2c(c1)OCO2	/	/	9.1	25.6	/	9.7
SMILES	LMP1 NFkB inh	TROY signal inh	EWS-Fli inh	PAX8 reporter	TWEAK Fn14 block	LGR2 antag
CC(C)NC(=O)N(C)C[C@@H]1Oc2ccc(NC(=O)NC3CCCCC3)cc2C(=O)N([C@@H](C)CO)C[C@@H]1C	/	/	1.2	/	/	6.9
CC(=O)c1c(C)n([O-])c2cc(F)c(F)cc2[n+]1=O	6.0	-8.8	63.5*	35.1	-9.3	-3.9
Cc1ccc(-n2nc3c([n+]2[O-])CCc2c-3no[n+]2[O-])cc1	22.1	-3.8	/	47.9	56.9*	/
O=C(C=Cc1ccccc1)c1ccc([N+](=O)[O-])cc1	56.3*	0.9	0.4	-17.5	-1.7	-12.5
COc1ccc(-n2c(C)cc(C(=O)COC(=O)c3ccc(O)cc3O)c2C)cc1	16.5	22.7	-28.3	28.0	54.4*	/
CCCNC(=O)C[C@H]1CC[C@@H]2[C@@H](COc3ccc(NC(=O)C4CCCC4)cc3C(=O)N2C)O1	/	/	2.2	-8.7	/	-5.0
O=C1CN(Cc2ccc(F)cc2)C[C@@H]2[C@@H](c3ccc(-c4ccccc4F)cc3)[C@H](CO)N12	/	/	-5.0	24.4	/	-6.7
CCOc1ccc(S(=O)(=O)N(C)c2ccc(OCC(=O)Nc3nc4ccccc4s3)cc2)cc1	20.2	34.2	/	9.4	74.0*	-8.9
CCOC(=O)C1=C(C)NC(=O)CC1c1cc(OC)c(OC)cc1Br (stereo not drawn)	-0.6	-8.3	-6.8	14.6	0.4	-19.4
CCNC(=O)Nc1ccc2c(c1)C(=O)N(C)[C@H]1CC[C@H](CC(=O)NCc3ccc(F)cc3)O[C@@H]1CO2	/	/	2.7	-21.9	/	2.2
Oc1ccc(CNc2ccccc2F)c2cccnc12	7.8	-1.5	-1.8	86.7*	-11.6	35.8
CCNC(=O)[C@H]1[C@H](CO)[C@H]2Cn3c(ccc(-c4ccccc4)c3=O)[C@H]2N1Cc1cccnc1	/	/	-2.7	/	/	0.3
C[C@H](CO)N1C[C@H](C)[C@H](CN(C)S(C)(=O)=O)Oc2ccc(NC(=O)Nc3cccc4ccccc34)cc2C1=O	/	/	-2.3	26.3	/	26.1
O=C(C[C@@H]1CC[C@H](NC(=O)C2CCC2)[C@@H](CO)O1)NCc1ccncc1	/	/	-4.6	-17.5	/	15.3
O=S(=O)(NCc1ccccc1)c1ccc(-c2cnc(C3CC3)o2)cc1	-6.1	33.5	23.8	19.6	-1.7	0.8
Cc1ccc(OC(=O)N(C)C[C@@H]2OCc3cn(nn3)CCCC(=O)N([C@H](C)CO)C[C@@H]2C)cc1	/	/	-4.7	0.4	/	5.7
CC(=O)N1[C@H](CO)[C@H](c2ccccc2)C12CN(C(=O)Cc1ccccc1)C2	/	/	-1.3	-5.1	/	-4.3
Cc1ccc(C(=O)NCC(=O)N(C)Cc2cccc(F)c2)s1	50.7*	-9.4	-11.5	-17.9	-4.2	-14.5
CCN(CC)c1ccc2nc3ccccc3[n+](CC)c2c1	1.3	25.1	/	/	64.1*	/
CC(CNC(=O)c1cc(COc2ccc3ncccc3c2)on1)c1ccccc1 (stereo not drawn)	14.3	54.1*	39.4	35.6	59.8*	0.3
Cc1ccc(C)c(-c2cc(C(=O)Nc3sc(C)c(C)c3C(N)=O)c3ccccc3n2)c1	20.8	72.0*	/	/	66.3*	?

High-throughput results (PubChem)
